# Out of some 69,000 compounds screened, about 8,600 (12%) showed an effect of 50% or more. The sample as a whole holds a higher share of strong results than the screen did.
# System: Plasmodium berghei
# Experiment: Screen against P. berghei liver stage (PbLuc), transformed with Luciferase, at 10uM
# Type: functional, HepG2
# Settings: tested at 10 uM
row,SMILES,INHIBITION [%]
1,Cc1ccccc1C(C)N(C)Cc1nc2c(cnn2C)c(=O)[nH]1 (centres undefined),26.45
2,CC(=O)N1CCC2(CC1)CN(C(=O)[C@@H]1CSCN1)c1ccc(Cl)cc12,30.5
3,CC(=O)c1ccccc1-c1cc(C(=O)O)cc(S(=O)(=O)NC(C)C)c1,-9.2
4,COCc1ccc(C(=O)N2CCCN(Cc3cscn3)CC2)cc1,27.4
5,COc1c(C)cnc(CN(C)C2CCCCC2)c1C,72
6,CCCc1noc(C2CCN(C(=O)C3CCCO3)CC2)n1 (centres undefined),13.9
7,Cc1ccsc1[C@@H]1CCN(C(=O)c2cc3ccccc3[nH]2)C[C@H]1O,66.9
8,O=C1c2cc(Br)cc(Br)c2OCC1(CN1CCCC1)CN1CCCC1,59
9,O=C(c1cocn1)N1C[C@H]2CCC[C@@]2(COCc2cccnc2)C1,9.63
10,CCS(=O)(=O)N1CCC2(CC1)CN(c1cccnc1)C(=O)CO2,45.7
11,O=C(NCc1cccc(N2CC=CC2)c1)NC1CC1,-37.7
12,Cc1cnn(CC2CN(Cc3nnc(-c4ccccc4)o3)CCO2)c1 (centres undefined),-13.3
13,CCS(=O)(=O)N1CCc2c(COC)cncc2C1,23.1
14,COCCCN1CC2(CCCN(CCn3cc(Cl)cn3)C2)CCC1=O (centres undefined),17.4
15,Cc1nnc(CN2CCCC(CCc3ccccc3C(F)(F)F)C2)o1 (centres undefined),27.2
16,Cc1cc(C(=O)N(C)Cc2cccs2)nc(N2CCOCC2)n1,19.3
17,COc1ccc(-c2nccn2C[C@@H]2CCCN3CCCC[C@H]23)cc1,65.3
18,COCCN1CCCc2sc(C(=O)N3CCCN(C)CC3)nc21,5.36
19,Cc1ccc(NC2(C(=O)NCc3c(C)n[nH]c3C)CCCC2)cc1,11.6
20,Cc1ccc(CN2CCCn3cnc(COCC4CC4)c3C2)o1,-49.1
21,C[C@@H]1CN(C(=O)c2ccsc2)C[C@]12CCN(c1ccsc1)C2=O,35.3
22,COCCN1C(=O)C[C@H]2[C@H]1CCN2Cc1cccc(C#N)c1,33.5
23,O=C(c1ccccc1F)N1C[C@H]2CCC[C@@]2(COCc2ccncc2)C1,15.4
24,COCCN(Cc1ccc(F)cc1Cl)C(=O)c1ccncc1,21
25,CC1(C)OC(=O)N(CCCOc2ccc(F)cc2)C1=O,10.7
26,CNC(=O)c1cc2c(nc1NCC(C)C)CCN(C)CC2,48.7

row,SMILES,INHIBITION [%]
1,CCc1cnc(C)nc1N(C)CCCc1cnn(C)c1,8.31
2,COC(=O)CCc1c(C)nc2cc(O)nn2c1C,53.5
3,NC(=O)C1CCN(C(=O)c2ccc(OCc3cscn3)cc2)CC1,56.85
4,CC(C1CC1)N(C)C(=O)c1ccc(-n2ncc(C#N)c2N)cc1 (centres undefined),-61.4
5,NCC1CCC(c2c(C(N)=O)sc3ccccc23)CC1 (centres undefined),14.6
6,CC(C)[C@@H]1CN(CCOc2ccccc2)C[C@H]1NS(=O)(=O)N(C)C,33.2
7,CCC1CN(CC(=O)NCCN2CCCCCC2)c2ccccc2S1 (centres undefined),0.87
8,Cc1ccoc1C(=O)N1CCCN(Cc2cnn(C)c2)CC1,15.6
9,CNc1cc2c(nn1)CCN(C(=O)c1cc(F)cc(F)c1)C2,17.7
10,COCCN1CC[C@@H](OC)[C@@H]1Cc1ccccc1,-34.7
11,Cc1cc(-n2c(C)cn(CN(C)Cc3ccccc3)c2=O)no1,-5.64
12,CN(C)S(=O)(=O)N1C[C@@H]2C[C@H](C(=O)Nc3cccnc3)[C@H](C1)O2,43.9
13,CCS(=O)(=O)NCCCNCc1c(C)nn(C)c1N(C)C,23.25
14,Cn1c(=O)n(C)c2nc(Cl)c(CC(=O)c3ccccc3)n2c1=O,-6.47
15,Cn1cc(Cl)c(C(=O)N2CCc3nc4sccc4c(=O)n3CC2)n1,-9.32
16,CC(C)n1cc(C(=O)NCCc2cn3ccsc3n2)cn1,8.48
17,CC1=C(C#N)C(=O)NC(=O)/C1=C\c1c(C)[nH]n(-c2ccccc2)c1=O,-25.6
18,Cc1sc(CN)nc1-c1ccc(Cl)cc1,5.11
19,CCc1nc(CN2CCCN(c3ncnc4sccc34)CC2)no1,95.1
20,Cc1csc(NC(=O)NCCCN2CCC(C(N)=O)CC2)n1,-21.1
21,COCCN1CCN(CC2CCCCO2)CC1 (centres undefined),51.7
22,CNC(=O)CN1CCOCC2(CCCN(Cc3ccc(F)cc3)C2)C1 (centres undefined),53.1
23,Cc1ccc(C(=O)NC2CCN(Cc3cccc4c3OCCO4)CC2)s1,33.8
24,O=C(C1CCC1)N1CCC(c2ncc3c(n2)CCNC3)CC1,-12.9
25,CN(C)c1ncnc2c1CCN(CC1CCCC1)CC2,38.1
26,COc1ccccc1N1CCN(Cc2nccc(OC)c2OC)CC1=O,40.7

row,SMILES,INHIBITION [%]
1,O=C(NC[C@H]1OC[C@@H](NC2COC2)[C@@H]1O)c1ccccc1,5.58
2,CCN(C)Cc1n[nH]c(=O)n1-c1ccc(C)c(C)c1,46.7
3,CCCn1ccnc1-c1cccc(NC2CCOC2)c1 (centres undefined),33.4
4,O=C1CCC2(CCCN(Cc3nccs3)C2)N1CC1CC1 (centres undefined),36.9
5,CCOC(C)c1nccn1Cc1cc(C)on1 (centres undefined),26.4
6,CCN1CCN(c2ncc(-c3cc(C)no3)c(-c3ccoc3C)n2)CC1,48.9
7,FC(F)(F)c1ccnc(N2CCCN(Cc3ccccn3)CC2)n1,-1.7
8,O=C(CO)N1CCC2(CC1)CC(=O)N(Cc1cc(F)cc(F)c1)C2,8.99
9,O[C@H]1CN(Cc2cccc(C(F)(F)F)c2)CC[C@@]12CCCO2,37.6
10,Cc1nccc(CNC(=O)Nc2cc(C(F)(F)F)c[nH]c2=O)n1,8.38
11,Cc1nc(N2CCCC2)nc2c1CCN(Cc1nccn1C)CC2,46.6
12,Cc1ccc(-c2nc(CCNC(=O)NC3CCC(O)CC3)co2)cc1 (centres undefined),68.8
13,O=C(O)[C@]12CCCN(Cc3ccsc3)C[C@H]1CN(c1ccccn1)C2,1.48
14,CC(=O)N(Cc1ncc(C(C)C)o1)C1CCN(Cc2ccno2)C1 (centres undefined),0.1995
15,Cc1cc(C)n(CC2CN(c3ccc(C#N)cn3)CCO2)n1 (centres undefined),23.7
16,CSc1ncccc1C(=O)NCc1ccc(N(C)C)cc1,-25.1
17,Cc1nn(C)c2ncc(S(=O)(=O)N3CCCC(C)CC3)cc12 (centres undefined),45.1
18,Cc1ccc(CN(C)Cc2cnc(N3CCOCC3)s2)o1,35.8
19,CN(CC1CCCCO1)c1nc(-c2cccnc2)nc2c1CCNC2 (centres undefined),72.3
20,CC(C)(C)CN[C@@H]1CO[C@H](CNC(=O)c2cccs2)[C@H]1O,-7.29
21,CC(=O)N1N=C(c2ccco2)OC1C(=O)NCCc1ccc(F)cc1 (centres undefined),-50.8
22,Cc1cccc(C)c1Nc1noc2c1CN(C(=O)c1ccnn1C)CC2,45.5
23,Cc1ccc(OCCC(=O)NC2CCc3nc(C)cn3C2)cc1 (centres undefined),5.53
24,O=C(NCc1ccc(C(=O)N2CCCC2)cc1)c1cn2c(n1)CNCC2,16.1
25,COc1ccccc1-n1cc(CN2CCN(C)[C@@H]3CS(=O)(=O)C[C@@H]32)cn1,50.1
26,CCCSCC(=O)N1CCCC(c2nccn2Cc2ccncc2)C1 (centres undefined),25

row,SMILES,INHIBITION [%]
1,COc1cccc(C(=O)NCc2ccccc2S(=O)(=O)N(C)CCO)c1,78.1
2,Cc1cc(C(=O)NCc2ccnc(N3CCN(C)CC3)c2)sc1C,36.45
3,Cc1cccc(CN2C(=O)CCC23CCN(Cc2nccn2C)CC3)n1,37.2
4,O=C(NCCc1cccc(F)c1)c1nc2c(s1)CCCN2C(=O)C1CC1,52.1
5,Cc1ccccc1C1(CNC(=O)NCCc2nnc3n2CCC3)CC1,-25.3
6,CCn1cnc(NC(=O)N2CCC(c3ccc(Cl)cc3)C2)n1 (centres undefined),58.2
7,CCCNC(=O)CN1CCN(c2nc(CC)ns2)CC1,-23.2
8,Cc1cc(C)c(CNC(=O)N(C)Cc2ccc3c(c2)OCO3)c(=O)[nH]1,51.1
9,O=c1[nH]c(N2CC(O)C2)nc2c1cnn2-c1ccccc1,17.1
10,Cc1ccc(C(CNC(=O)c2c(C)noc2C(C)C)N(C)C)cc1 (centres undefined),7.12
11,CCC(O)CN1CCN(C(=O)c2cccc(CC#N)c2)CC1 (centres undefined),-12.2
12,CC(C)(C(=O)NCC(=O)N1CCCC1)c1ccccc1F,-36.4
13,C=C(C)CN1CCC(NC(=O)c2scnc2C)CC1,-6.44
14,CN(Cc1ccc(N(C)C)cc1)C(=O)c1cc2c([nH]c1=O)CCCC2=O,-42.975
15,Cc1cc2n(n1)CC(CNCc1ccccc1-n1cccn1)CN2 (centres undefined),-18.605
16,Cn1cccc1C(=O)NCc1cn2c(n1)CN(CC1CCOCC1)CC2,-4.88
17,CCCS(=O)(=O)N1C[C@H]2CC[C@@H](C1)N(Cc1cscn1)C2=O,53.3
18,Cc1cccc(N2CCN(C(=O)CCc3c(C)noc3Cl)CC2)c1,45.7
19,CNc1cncc(C2CCCN2C(=O)Cn2c(=O)oc3ccccc32)n1 (centres undefined),23.4
20,Cc1cc(CN2CCN(C(=O)NCc3ccc(C)s3)CC2)no1,18.6
21,CN(Cc1ccc(N(C)C)cc1)C(=O)CS(=O)(=O)c1ccc(Cl)cc1,64.3
22,CC(C)CN1CCC2(C=C(C(=O)N3CCCC3)c3ccccc32)CC1,-17
23,Cc1ccc(CCC(=O)N2CCOCC2)cc1Cl,-18
24,CC(C)(C)n1nnnc1CN(Cc1ccccc1)Cc1ccccc1Cl,91.6
25,CN(Cc1ccco1)C1CCC12CCN(C(=O)c1ccnnc1)CC2 (centres undefined),-39.3
26,CCc1n[nH]c(C2CN(C(=O)c3cnn(CC)c3)CCO2)n1 (centres undefined),-8.11

# From ChEMBL document CHEMBL4513216, “Probing the Open Global Health Chemical Diversity Library for Multistage-Active Starting Points for Next-Generation Antimalarials” (ACS Infect Dis, 2020)
